Results as given in PubChem BioAssay (NCI).
About 83,000 compounds went through this panel and 20% of them were active in at least one assay; those are over-represented in the sample as a whole.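 The test compound was applied at a single concentration to cells in 96-well plates for 48 hours, and percent growth was recorded.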 Activity calls are given as the source filed them.

System: OVCAR-8 ovarian
Assay: NCI-60 one-dose screen, 48 h (100 = growth as untreated, 0 = no growth, -100 = all killed)
Details: 10 µM unless noted
Procedure: Growth inhibition of the OVCAR-8 human tumor cell line is measured as a screen for anti-cancer activity. Cells are grown in 96 well plates and exposed to the test compound for 48 hours. Compounds are tested at a single concentration, which is 10^-5 M for most compounds. The reported endpoint is percent growth (GI% or GIPRCNT), where numbers from 0 - 100% represent growth inhibition, and numbers from -100% - 0 represent cell death. For example, a value of 40 represents 60% growth inhibition. A value of 0 means no net growth occurred over the course of the experiment. A value of -40 indicates 40% of cells at the beginning of the experiment died by the end of the experiment. A value of -100 means all cells are dead at the end of the experiment.
NCI-60 Human Tumor Cell Lines Screen was performed using the standard one-dose NCI protocol, which is described in more detail at https://dtp.cancer.gov/discovery_development/nci-60/default.htm.
Compounds with GIPRCNT values below 10 were considered active. Activity score was based on GIPRCNT using the following formula: […]
Score is 0 for GIPRCNT values of 100 or above, 50 for GIPRCNT values of 0, and 100 for GIPRCNT values of -100.

Row | Compound | growth
1 | COc1ccc(/C(C)=C(\c2ccc(Cl)cc2)c2ccc(OCCCN(C)C)cc2)cc1F | 71.5% (inactive)
2 | Cl.Fc1c[c-]c(-c2ccccn2)c(F)c1.[Pt].c1ccc([PH+](c2ccccc2)c2ccccc2[PH+](c2ccccc2)c2ccccc2)cc1 | -44.5% (active)
3 | CC(=O)c1sc(-c2ccccc2)cc1N | 92.8% (inactive)
4 | CN1C[C@@H](c2ccc(Cl)cc2)[C@]2(NC(=S)N(c3ccc(F)c(Cl)c3)C2=O)[C@@]12C(=O)NC1C=CC(Cl)=C[C@H]12 (stereo not given in full) | 60% (inactive)
5 | COc1ccc(Nc2ncc(Br)c(NCCCNC(=O)C3CCC3)n2)cc1 | 28.6% (inactive)
6 | N[C@@H]1CCC[C@H]1NCCCCN1C(=O)c2cccc3cccc(c23)C1=O | 45% (inactive)
7 | Cn1cc(Nc2nccc(-c3ccc(N4CCCC4)c(C#N)c3)n2)cn1 | 47.3% (inactive)
8 | O=C(O)c1ccc(CO)o1 | 95.5% (inactive)
9 | CS(=O)(=O)c1ccc(-c2nc3cc(Cl)ccc3n2CC(=O)N/N=C/c2ccc(Cl)cc2)cc1 | 43.6% (inactive)
10 | Nc1c(C(=O)c2ccc(Cl)s2)sc2nc3c(cc12)CCCC3 | 105% (inactive)
11 | COc1cc(C2C=C(c3cccc(NC(C)=O)c3)Nc3ncnn32)cc(OC)c1OC (stereo not given) | 24.3% (inactive)
12 | C=C1c2c(C)nn(-c3ccc(NC(C)=O)cc3)c2N(C)C23CC1C1(C)c4c(C)nn(-c5ccc(NC(C)=O)cc5)c4N(C)C(C)(CC12)C3 (stereo not given) | 40.8% (inactive)
13 | Cc1nn(Cc2ccccc2)cc1C(=O)Nc1sc2c(c1C(N)=O)CCC(=O)C2 | 20.3% (inactive)
14 | CSc1ccc(Cl)c(C(=O)Nc2sccc2C(N)=O)c1 | 94.4% (inactive)
15 | C=C1C(=O)O[C@H]2[C@H]1CC/C(COC(=O)/C=C\C(=O)NCc1ccc(Cn3c(=O)sn(CCCI)c3=O)cc1)=C\CC[C@@]1(C)O[C@@H]21 | -1.28% (active)
16 | Cc1[nH]c(-c2nc3ccccc3[nH]2)c(C)c1C(=O)NNc1ccc(Cl)cc1 | 90.2% (inactive)
17 | CC1(C)N=C(N)N=C(N)N1c1ccc(Cl)c(Cl)c1 | 28.7% (inactive)
18 | O=C(Nc1ccccn1)[C@H](O)[C@@H](O)C(=O)N1CCOCC1 | 96.7% (inactive)
19 | CC(=O)Nc1ccc2c(c1)Cc1c(F)cccc1-2 | 95.2% (inactive)
20 | COC1(CC[C@@H](C)COC2OC(CO)C(O)C(O)C2O)O[C@H]2C[C@H]3[C@@H]4CC=C5C[C@@H](OC6OC(CO)C(OC7OC(C)C(O)C(O)C7O)C(O)C6OC6OC(C)C(O)C(O)C6O)CC[C@]5(C)[C@H]4CC[C@]3(C)[C@H]2[C@@H]1C (stereo not given in full) | -64.6% (active)

Row | Compound | growth
21 | CC12CC(C#N)CCC1O2 (stereo not given) | 105% (inactive)
22 | C/C(=N\NC(=O)Cn1c(-c2ccc(S(C)(=O)=O)cc2)nc2cc(Cl)ccc21)c1ccc(Cl)cc1 | 79.5% (inactive)
23 | COc1ccc(OC)c(/C=C2\COc3ccc(O)cc3C2=O)c1 | 100% (inactive)
24 | COc1ccc(-c2cc(-c3cc(OC)ccc3O)[nH]c(=O)c2C#N)cc1 | 64.3% (inactive)
25 | C=C(C)[C@@H]1CC[C@]2(C(=O)NCC(=O)O)CC[C@]3(C)[C@H](CC[C@@H]4[C@@]5(C)Cc6c([nH]c7ccccc67)C(C)(C)[C@@H]5CC[C@]43C)[C@@H]12 | 78.4% (inactive)
26 | CN=C1C=CC(=C(c2ccc(N(C)C)cc2)c2ccc(N(C)C)cc2)C=C1 | -38.5% (active)
27 | COC(=O)[C@]12CC[C@@H](C)[C@H](C)[C@@H]1C1=CC[C@@H]3[C@@]4(C)C(C=O)=C[C@@](C)(CO)C4=CC[C@@]3(C)[C@]1(C)CC2 | 32.2% (inactive)
28 | CCOC(=O)c1nnn(-c2ccccc2)c1C1=CN(C)CCC1 | 102% (inactive)
29 | CCCCN1CCN(c2ccc3nc(-c4ccc5nc(-c6cc(OC)c(OC)c(OC)c6)[nH]c5c4)[nH]c3c2)CC1 | 56.2% (inactive)
30 | Cn1cc(-c2ccc3ncc(-c4ccc(CC(=O)Nc5cc(C(C)(C)C)nn5C)cc4)cc3c2)cn1 | 3.22% [30 µM] (active)
31 | CCN(CC)S(=O)(=O)c1ccc(O)c(NC(=O)c2[nH]c(C)c(C(C)=O)c2CCc2ccc(Cl)cc2)c1 | 37.5% (inactive)
32 | CN(C)c1cnccn1 | 92.5% (inactive)
33 | CNCCNc1nc2ccccc2c2c(=O)c3cc(F)ccc3oc12 | 47% (inactive)
34 | COc1ccc(-n2ncn(CCCCCCn3cnn(-c4ccc(OC)cc4)c3=O)c2=O)cc1 | 95.2% (inactive)
35 | COc1cc2c(c(OC)c1OC)C(=O)/C(=C/c1cc(C)c(O)c(C)c1)S2 | 41.5% (inactive)
36 | Cc1ccc(O)c(C(=O)c2ccccc2Cl)c1 | 97.6% (inactive)
37 | CNC(=O)c1c(NC(=O)c2ccc(C(C)(C)C)cc2)sc2c1CCC(=O)C2 | 15.7% (inactive)
38 | Cc1ccc(NC(=O)C(Cl)Cl)cc1 | 99.5% (inactive)
39 | COc1ccccc1NC(=O)Nc1ccc(-c2nc3ccccc3o2)cc1 | 102% (inactive)
40 | COc1cc(/C=C/C(=O)c2cccc(-n3cc(-c4ccccc4)[nH]c3=O)c2)cc(OC)c1OC | 12.5% (inactive)
